Source: PubChem BioAssay AID652154 (Broad Institute, 2013)
Several values for one entry are separate records, joined by “and”; a condition that tells them apart may be missing. Identical values can stand only once. Out of some 360,000 compounds screened, about 4,200 (1.2%) were called active. The full list was thinned out, with actives kept by preference. Values without a mark were called inactive.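 How the source made its calls: active means mean replicate inhibition at least 60% with every replicate also reaching 60%; inconclusive means only one of the two criteria is met; inactive means mean below 60% and not all replicates reaching 60%.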

assay: inhibitors of PAX8-driven TPO luciferase reporter, primary screen, RMG-I cells, single concentration (AID 652154); conditions: SteadyGlo, 24 h, at 12.6 µM, stronger effect = higher value;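 further: luciferase light reporting Pax8 driven TPO promoter activity; plate controls were median of neutral control wells for no effect and mitoxantrone controls for full effect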

Compound | inhibition
O=C(C[C@H]1C=C[C@H](NC(=O)CC2CC2)[C@H](CO)O1)NCc1ccc(Cl)cc1 | 0.511%
O=C(CCCCCn1c(=S)[nH]c2cc3c(cc2c1=O)OCO3)N1CCN(c2ccc(F)cc2)CC1 | 3.47%
C[C@@H](NC(=O)C[C@H]1C=C[C@@H](NC(=O)CN2CCOCC2)[C@@H](CO)O1)c1ccccc1 | -7.59%
CN(C)C(=O)c1ccc(-c2ccc(C3[C@@H]4CN(C(=O)Nc5ccccc5)C[C@H]3N4)cc2)cc1 (stereo partly drawn) | 5.13%
C#Cc1cc(N2CCN(C(=O)c3ccoc3)CC2)n2nc(-c3cccc(Cl)c3)cc2n1 | 107% (active)
COC(=O)[C@@]1(Cc2ccc(F)cc2)[C@H]2c3cc(C(=O)N(C)C)n(CCc4c[nH]c5ccc(OC)cc45)c3C[C@H]2CN1C(=O)c1ccccc1 | -3.55%
C[C@@H]1CN([C@@H](C)CO)C(=O)c2cccc(NS(=O)(=O)c3cn(C)cn3)c2O[C@@H]1CN(C)Cc1ccc(Cl)c(Cl)c1 | -5.72%
O=C(Cc1ccccn1)N1[C@@H]2CNc3ccccc3[C@@H]2[C@@H]1CO | -15.2%
C[C@@H]1CN([C@H](C)CO)C(=O)CCCn2cc(nn2)CO[C@@H]1CN(C)C(=O)Nc1ccc2c(c1)OCO2 | -4.65%
CC(=O)N1[C@@H](CO)[C@@H]2c3ccccc3N(S(=O)(=O)c3ccccc3)C[C@@H]21 | 7.26%
C[C@H](CO)N1C[C@H](C)[C@@H](CN(C)C)OCCCC[C@H](C)Oc2ccc(NC(=O)C3CCCCC3)cc2C1=O | -11.4%
C[C@H](CO)N1C[C@H](C)[C@@H](CN(C)C(=O)c2cnccn2)Oc2ncc(-c3ccccc3F)cc2C1=O | 2.74%
COc1ccc(NC(=O)O[C@H]2[C@H](OC(=O)Nc3ccc4c(c3)OCO4)[C@@H](OC(=O)Nc3ccc4c(c3)OCO4)[C@@H](OC)O[C@@H]2CO)cc1 | 14.1%
Cc1noc(C)c1NC(=O)N(C)C[C@H]1Oc2ccc(NC(=O)C3CCCCC3)cc2CC(=O)N([C@@H](C)CO)C[C@H]1C | -10.9%
O=C(C[C@H]1CC[C@@H]2[C@H](COC[C@@H](O)CN2C(=O)Nc2ccc(C(F)(F)F)cc2)O1)NCCc1ccncc1 | -6.11%
CCCNC(=O)N1CC2(C1)[C@@H](c1ccccc1)[C@@H](CO)N2C(=O)CC1CC1 | -12.2%
CN1CCN(C(=O)Cn2c(C(F)(F)F)nc3ccccc32)CC1 | 1.81%
CN1CCCCC(NC(=O)C(C)(C)C)C1=O (stereo not drawn) | 8.76%
CCCCn1c(O)c(N=NC(=O)Cn2c(C(F)(F)F)nc3ccccc32)c2ccccc21 | 125% (active)
O=C(C[C@H]1C[C@@H]2c3cc(NC(=O)c4cccnc4)ccc3O[C@@H]2[C@@H](CO)O1)NCc1ccccc1F | -5.11%
Cc1onc(NC(=O)c2ccc([N+](=O)[O-])o2)c1Br | 12.3%
COc1cccc(C#Cc2ccc([C@H]3[C@@H](CO)N(C(=O)c4ccccn4)[C@H]3C#N)cc2)c1 | 92.4% (active)
C[C@H](CO)N1C[C@H](C)[C@H](CN(C)C(=O)Nc2ccc3c(c2)OCO3)Oc2cc(C#Cc3ccncc3)ccc2S1(=O)=O | 72.2% (active)

Compound | inhibition
COc1ccc2[nH]c3c(C)c4cc[n+](C)cc4c(C)c3c2c1 | 70.3% (active)
N#Cc1c(NC(=O)C2CCCO2)sc2c1CCCCC2 (stereo not drawn) | -175%
Cc1ccc(S(=O)(=O)N(C)C[C@H]2Oc3ccc(NS(=O)(=O)c4ccccc4)cc3CC(=O)N([C@@H](C)CO)C[C@H]2C)cc1 | -2.41%
O=C(C1CCCCC1)N1CC2(C1)[C@H](c1ccccc1)[C@@H](CO)N2CCC(F)(F)F | -17.1%
C[C@@H]1CN([C@H](C)CO)C(=O)c2cc(Br)cnc2O[C@@H]1CN(C)C(=O)Nc1ccc(F)cc1 | 9.97%
C[C@@H]1CN([C@H](C)CO)C(=O)c2cc(NS(=O)(=O)c3cn(C)cn3)ccc2O[C@H]1CN(C)S(=O)(=O)c1ccc(Cl)cc1 | 1.32%
C[C@@H]1CN([C@H](C)CO)C(=O)c2cccc(NC(=O)Nc3ccccc3)c2O[C@@H]1CN(C)C(=O)NC1CCCCC1 | 9.31%
N/C(=N\OS(=O)(=O)c1cccc([N+](=O)[O-])c1)c1ccncc1 | 134% (active)
C[C@@H]1CCCCO[C@@H](CN(C)C(=O)Nc2cccc3ccccc23)[C@H](C)CN([C@@H](C)CO)C(=O)c2cc(NS(=O)(=O)c3ccccc3)ccc2O1 | 22.1%
CC(C)NC(=O)Nc1ccc2c(c1)C(=O)N([C@H](C)CO)C[C@H](C)[C@@H](CN(C)Cc1ccc(C(F)(F)F)cc1)OCCCC[C@@H](C)O2 | -13.6% and 26.1%
O=C(C1CCOCC1)N1CC(=O)N2[C@H](CO)[C@H](c3ccc(C#Cc4cccc(F)c4)cc3)[C@H]2C1 | -14.5%
CCOC(=O)Nc1ccc2c(c1)N(C(=O)CCCl)c1ccccc1[S@]2=O | 120% (active)
COc1ccc(CN2[C@H](CO)[C@@H]3c4ccccc4N(C(=O)C4CC4)C[C@@H]32)cc1 | 5.67%
C[C@@H]1CN([C@H](C)CO)S(=O)(=O)c2ccc(C#Cc3ccccc3F)cc2O[C@@H]1CN(C)C(=O)c1ccc2c(c1)OCO2 | 73.7% (active)
COc1ccc(OC)c(C2C3=C(N=c4s/c(=C\c5cccc(O)c5)c(=O)n42)c2ccccc2CC3)c1 (stereo not drawn) | 64.2% (active)
COc1ccc(NC(=O)N(C)C[C@H]2OCCCC[C@H](C)Oc3ccc(NS(=O)(=O)c4ccc(Cl)cc4)cc3C(=O)N([C@@H](C)CO)C[C@H]2C)cc1 | -13.3%
CCCN1[C@H](C(=O)N2CCOCC2)[C@@H](CO)[C@@H]2Cn3c(ccc(/C=C/c4ccccc4)c3=O)[C@@H]21 | 78.4% (active)
CN(Cc1ccc(F)cc1)C(=O)CN1C(=O)c2ccccc2S1(=O)=O | -2.85%
O=C(Cc1ccccc1)N1C[C@@H]2[C@H](c3ccccc31)[C@@H](CO)N2C(=O)C1CC1 | 6.8%
CCS(=O)(=O)N1[C@H](C#N)[C@H](c2ccc(-c3cccc(F)c3)cc2)[C@@H]1CO | -12.2%
O=S(=O)(NCc1ccccn1)c1ccc(Br)s1 | -3.1%
C[C@@H]1CCCCO[C@@H](CN(C)Cc2ccncc2)[C@@H](C)CN([C@@H](C)CO)C(=O)c2cc(NC(=O)Nc3ccc(F)cc3)ccc2O1 | -6.16%
C/C=C/c1ccc([C@@H]2[C@@H](CO)N(C(C)=O)[C@H]2CN(C)C(=O)CN(C)C)cc1 | 0.935%

Compound | inhibition
C[C@H](CO)N1C[C@H](C)[C@@H](CN(C)C(=O)Nc2ccc3c(c2)OCO3)Oc2ccc(NC(=O)NC3CCCCC3)cc2CC1=O | -23.2%
O=c1ccc2c(-c3ccccc3S(=O)(=O)O)c3ccc(O)c(O)c3oc-2c1O | 65.9% (active)
O=C(CC1CC1)N1CC(=O)N2[C@H](CO)[C@H](c3ccc(C#Cc4ccc(F)cc4)cc3)[C@@H]2C1 | 2.13%
COc1ccc(S(=O)(=O)N2CCCCN3[C@H](C2)[C@H](c2ccc(C#CCC(C)C)cc2)[C@@H]3CO)cc1 | 18.7%
C[C@H](NC(=O)C[C@@H]1CC[C@@H]2[C@H](COC[C@@H](O)CN2C(=O)Nc2cc(Cl)cc(Cl)c2)O1)c1ccccc1 | 49.2%
C[C@@H]1CN([C@H](C)CO)C(=O)c2cc(NC(=O)Nc3ccc(F)cc3)ccc2O[C@@H](C)CCCCO[C@H]1CN(C)Cc1ccc(Cl)c(Cl)c1 | 77.5% (active)
O=C(C[C@H]1C[C@H]2c3cc(NC(=O)C4CCC4)ccc3O[C@H]2[C@@H](CO)O1)NCc1ccc(Cl)cc1 | -5.09%
COc1ccccc1CNC(=O)C[C@H]1CC[C@@H](NC(=O)CN(C)C)[C@@H](CO)O1 | -11.2%
CC(C)NC(=O)Nc1ccc2c(c1)C(=O)N([C@@H](C)CO)C[C@@H](C)[C@H](CN(C)Cc1ccc(C(=O)O)cc1)O2 | -28.1%
CO[C@H]1CN(C)C(=O)c2ccc(NC(=O)Nc3c(C)noc3C)cc2OC[C@@H](C)NC[C@H]1C | -5.2%
C[C@H]1CCCCO[C@@H](CN(C)C(=O)NC2CCCCC2)[C@@H](C)CN([C@@H](C)CO)C(=O)c2cc(NS(=O)(=O)c3ccc(Cl)cc3)ccc2O1 | 32.2%
CN1[C@@H]2CN(C(=O)c3ccc(F)cc3)c3ccccc3[C@@H]2[C@@H]1CO | -1.94%
O=C(N[C@@H]1CC[C@@H](CCNS(=O)(=O)c2ccccc2Cl)O[C@@H]1CO)c1ccccc1 | -1.25%
Cc1ccc(S(=O)(=O)Nc2ccc3c(c2)C(=O)N([C@@H](C)CO)C[C@@H](C)[C@@H](CN(C)Cc2ccc(C(F)(F)F)cc2)OCCCC[C@@H](C)O3)cc1 | 105% (active)
O=C(c1ccc(F)cc1)N1CC(=O)N2[C@@H](CO)[C@@H](c3ccc(C#Cc4ccc(F)cc4)cc3)[C@@H]2C1 | 87.7% (active)
C[C@H]1CCCCO[C@@H](CN(C)Cc2ccc(C(F)(F)F)cc2)[C@@H](C)CN([C@@H](C)CO)C(=O)c2cc(NC(=O)Nc3ccccc3)ccc2O1 | 67.9% (active)
Cc1ccccc1S(=O)(=O)N1[C@@H](C#N)[C@H](c2ccccc2)[C@@H]1CO | -4.36%
C[C@H](CO)N1C[C@H](C)[C@@H](CN(C)C(=O)Nc2ccc3c(c2)OCO3)OCCCC[C@H](C)Oc2ccc(NC(=O)Nc3ccc4c(c3)OCO4)cc2C1=O | 12%
CNC[C@@H]1Oc2cc(C#CC3(O)CCCC3)ccc2S(=O)(=O)N([C@@H](C)CO)C[C@H]1C | 9.72%
Cc1ccc(S(=O)(=O)Nc2cccc3c2O[C@@H](CN(C)S(=O)(=O)c2c(C)noc2C)[C@@H](C)CN([C@H](C)CO)C3=O)cc1 | -20.1%
C[C@@H]1CN([C@H](C)CO)C(=O)Cc2cc(NC(=O)CCCN(C)C)ccc2O[C@@H]1CN(C)Cc1ccc(Oc2ccccc2)cc1 | -19.4%
CCCNC(=O)N1C[C@@H](C)[C@@H](OC)CN(C)C(=O)c2ccc(NC(=O)CCC)cc2OC[C@H]1C | 1.97%
